# High-throughput results (PubChem BioAssay)
# Only some compounds are listed: those with a hit (about 3.7% of all), similar ones and a draw of the others.
# Bead autofluor = flagged as autofluorescent in microsphere protease counterscreen | compound autofluorescence counterscreen, microsphere flow cytometry; active compounds read high | fluorescence intensity (no concentration beside the values) | 360,000 compounds, 3.1% hits | AID 624483; in the data active = fluorescence intensity above about 16000; inconclusive = no clear call, values can overlap the other calls
# Anthrax LF prot = anthrax lethal factor protease inhibition; AID 588501; P15917; multiplex microsphere protease cleavage assay, LF; inhibition, % at 10 µM; 360,000 compounds, 0.12% hits
# MazEF act = activators of E. coli MazEF toxin-antitoxin RNase; P0AE70; FAM/BHQ RNA-DNA oligo cleavage fluorescence, 5 h; activation, % at 20 µM; 350,000 compounds, 0.32% hits; AID 504720; in the data active = activation above about 50%
# Target sequence (P0AE70 whole entry, looked up): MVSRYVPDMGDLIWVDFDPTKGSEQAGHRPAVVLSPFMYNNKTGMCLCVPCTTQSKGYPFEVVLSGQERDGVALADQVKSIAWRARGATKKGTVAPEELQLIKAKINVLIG
# BoNT-A LC inh2 = blocks Botulinum neurotoxin A light chain protease | inhibition, % at 10 µM | multiplex microsphere protease substrate cleavage, flow cytometry | 360,000 compounds, 0.17% hits
# BoNT F protease = BoNT F light chain protease inhibition. Multiplex microsphere protease cleavage assay, flow cytometry. inhibition, % at 10 µM. 360,000 compounds, 0.22% hits; in the data active = inhibition above about 35%, passing the limit was not always enough; inconclusive = no clear call, values can overlap the other calls
# Numbers stand for hits; - = inactive; ? = inconclusive; . = not tested or not shown; ! = repeats disagree. Cut-off read from the data, not from the text of the source, unless noted: active = inhibition above about 30%; inconclusive = no clear call, values can overlap the other calls; inactive = below that.
SMILES,Bead autofluor,Anthrax LF prot,MazEF act,BoNT-A LC inh2,BoNT F protease
Cc1ccccc1OCc1nnc(SCc2cc(=O)[nH]c3ccccc23)o1,-,-,65,-,-
CCN(CC)C(=O)Cn1cc(S(=O)(=O)CC(=O)N2CCOCC2)c2ccccc21,-,-,-,-,-
Brc1ccc(CSc2nnc(-c3cnccn3)n2Cc2ccco2)cc1,-,-,-,-,-
CCNC(=O)C1CCCN(C(=O)c2ccccc2OC(F)(F)F)CC1 (stereo unspecified),-,-,.,-,-
CC(C(=O)Nc1ccc(Cl)cc1)c1ncc(C(F)(F)F)cc1Cl (stereo unspecified),20389,-,-,-,-
CC1C(=O)N2CCCc3cc(S(=O)(=O)N(C)CCC#N)cc1c32 (stereo unspecified),-,-,-,-,-
O=S(=O)(NCCSc1ccc(Cl)cc1)c1ccc(F)cc1,16419,-,-,-,-
COc1ccc(NC(=O)CSc2nnc(Cc3cccn3C)n2CCc2ccccc2)c(OC)c1,-,-,-,-,-
COCCNCc1ccc(C(C)C)cc1,-,-,-,-,-
CC(=O)Nc1ccc(S(=O)(=O)N2CCC(C(=O)NCc3cccnc3)CC2)cc1,-,-,-,-,-
Cc1ccc(SCC(=O)NNC(=O)C2CCCCC2)cc1,20856,-,-,?,-
Cc1ccsc1-c1ccnc(-n2cccc2)n1,16296,-,-,-,-
CC1(c2ccccn2)Nc2ccccc2-c2nc3ccccc3n21 (stereo unspecified),22286,-,-,-,-
O=c1[nH]cnc2c1C(c1ccccc1[N+](=O)[O-])c1c(nc[nH]c1=O)O2,20743,-,-,-,-
Cn1ncc([N+](=O)[O-])c1C(=O)Nc1ccc(-c2ccccc2)cc1,-,-,-,?,?
N#CC1=C(SCC(=O)NC23CC4CC(CC(C4)C2)C3)NC(=O)C(C#N)C12CCCCC2 (stereo unspecified),-,-,-,-,-
CCOC(=O)c1ccc(NC(=O)N2CCN(S(C)(=O)=O)CC2)cc1,17414,-,-,-,-
CCCCOc1ccc(OCCCC)c2c1NC1(N2)C(=O)N(C(C)=O)c2ccccc21,-,-,105.1,-,-
Cc1c(C(=O)O)oc2ccc(S(=O)(=O)NCc3ccc(F)cc3)cc12,24054,-,-,-,-
c1ccc(N2CCN(c3cnccn3)CC2)nc1,-,-,-,-,-
CCS(=O)(=O)n1nc(-c2ccccc2)nc1NCc1ccco1,?,?,-,-,-
CCOC(=O)C1=C(Cc2ccc(Cl)cc2)C(=O)c2ccccc2C1=O,23250,-,-,-,-
COc1ccc2[nH]c(=O)c(CN(C)C(=O)c3cccs3)cc2c1,-,-,-,-,-
CN1C(=O)CC(N2CCC(c3nc4ccccc4s3)CC2)C1=O (stereo unspecified),-,-,-,-,-
O=C(COC(=O)CCC(=O)c1ccc(F)cc1)NCc1ccco1,-,-,-,-,-
SMILES,Bead autofluor,Anthrax LF prot,MazEF act,BoNT-A LC inh2,BoNT F protease
O=C(CCN1CCN(CCO)CC1)Nc1ccc(OCc2ccccc2)cc1,19226,-,-,-,-
COc1ccc(C(=O)CSc2n[nH]c(-c3ccco3)n2)cc1,17016,-,-,-,-
CCC(NS(=O)(=O)c1ccc(C)cc1)C(=O)O (stereo unspecified),21879,-,-,-,-
CN1CCN(c2ccccc2NC(=O)c2cccc([N+](=O)[O-])c2)CC1,-,-,-,-,-
CCn1c(=O)c2ccccc2n2c(SCC(=O)N3CCCc4ccccc43)nnc12,24095,-,-,-,-
Oc1ccccc1-c1ccn[nH]1,-,-,-,-,-
O=S(=O)(NCc1ccc2c(c1)OCO2)c1ccc2oc3ccccc3c2c1,16406,-,-,-,-
O=C(C1COc2ccccc2O1)N1CCN(S(=O)(=O)c2ccccc2)CC1 (stereo unspecified),-,-,-,-,-
COC(=O)c1sccc1NC(=O)c1c(F)c(F)c(F)c(F)c1F,-,-,-,-,-
COc1cc2c(cc1OC)CN(CC(=O)Nc1ccc3c(c1)OC(F)(F)O3)CC2,24021,-,-,?,-
Cc1ccc(NC(=O)NC2C(NC(=O)Nc3ccc(C)cc3)N(C)C(=O)N2C)cc1 (stereo unspecified),18428,-,-,?,-
CC(=O)Nc1cccc(C(=O)Nc2cccnc2)c1,-,-,-,-,-
CCOC(=O)c1cc(NC(=O)C2CCCO2)cc(C(=O)OCC)c1 (stereo unspecified),16398,-,-,-,-
CCOC(=O)C1=C(C)NC2=C(C(=O)C(C(=O)OCC)C(c3ccco3)C2)C1c1ccccn1 (stereo unspecified),-,-,62.5,-,-
O=C(NC(=O)c1cccc(OC(F)(F)C(F)F)c1)OC1CCS(=O)(=O)C1 (stereo unspecified),24101,-,-,-,-
Cc1cccc(CC(=O)N2CCC(n3nccc3NC(=O)C3CC3)CC2)c1,-,-,-,-,-
COc1cc2c(cc1OC)CN(C(=O)C1CCCN1S(=O)(=O)c1ccc(C)cc1)CC2 (stereo unspecified),-,-,-,-,-
COc1ccc(/C=C2/SC(c3ccc(C)cc3)=NC2=O)cc1OC,-,-,-,-,-
O=C(O)c1ccccc1OCCOCCOc1ccccc1C(=O)O,23112,-,-,-,-
Cc1ccc(N(Cc2ccccc2)C(=O)c2ccc(Cl)c(S(=O)(=O)N3CCOCC3)c2)cc1,-,-,-,-,-
O=C1CCN(c2ccc([N+](=O)[O-])cc2F)CC1,-,-,-,-,-
CN(CCc1ccccn1)C(=O)Nc1ccc(Cl)cc1,17188,-,-,-,-
CC1(C)NC(=O)N(CN2C(=O)NC(C)(C)C2=O)C1=O,-,-,-,-,-
CC(=O)n1c(=O)oc2ccccc21,-,-,-,-,-
CCc1cc(-c2nnn(CCC3COCCO3)c2CC)cc(CC)c1-c1cn(CCc2c[nH]c3ccccc23)nn1 (stereo unspecified),-,-,-,-,-
SMILES,Bead autofluor,Anthrax LF prot,MazEF act,BoNT-A LC inh2,BoNT F protease
NC(=O)c1ccsc1NC(=O)C1CCCN1S(=O)(=O)c1ccc(Cl)cc1 (stereo unspecified),20384,-,-,-,-
CCn1c(SCC(=O)NCC2CCCO2)nnc1-c1ccc(S(=O)(=O)N2CCN(C)CC2)cc1 (stereo unspecified),-,-,-,-,-
O=C(CSc1nccc(=O)[nH]1)Nc1ccc(F)c(Cl)c1,24003,-,-,?,-
O=C(NC1(C(F)(F)F)NC(=O)N(Cc2cccnc2)C1=O)c1ccccc1 (stereo unspecified),20881,-,-,-,-
CCCCNC(=O)CCCCn1c(=S)[nH]c2c([nH]c3ccc(OC)cc32)c1=O,-,-,-,-,-
O=C1COc2ccc(OCc3ccc(F)cc3)cc21,23249,-,-,-,-
COCCOC(=O)c1c(C)n(C)c2ccc(OC(=O)c3ccco3)cc12,22026,-,-,?,-
CN(C)S(=O)(=O)c1ccc(N2CCCC2)c(C(=O)NNC(=O)COc2cccc(F)c2)c1,-,-,-,-,-
CN(C)[C@H]1N(C(=O)c2ccc(Br)cc2)N=C2c3ccccc3S(=O)(=O)N21,19842,-,-,?,-
Oc1ccc(N=Nc2ccc3ccccc3c2)cc1,-,-,-,-,-
